EWS-Fli block – EWS/Fli-driven NR0B1 reporter inhibitors, primary screen, A673 cells, NR0B1 luciferase, luminescence, MLPCN library; inhibition, % at 12.6 µM; viability-normalised; AID 651661, 2012; 350,000 tested, 0.67% active;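 active = mean inhibition of at least 50% after viability correction, with every replicate also passing that limit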;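 also: firefly luciferase signal divided by Alamar Blue viability fluorescence both relative to DMSO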
F508del corr – F508del CFTR correction, initial screen, CFBE line, single point; activity (quench increase), % at 7.58 µM; 350,000 tested, 0.36% active; CFBE cells, YFP halide quenching; stimulated with forskolin plus potentiator P3; % fluorescence drop versus neutral controls;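 active = mean added fluorescence quench of at least 8% versus neutral control, with both replicates also reaching 8%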;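 also: cells transiently co-express mutant CFTR-F508del with the halide-sensitive YFP; corrector assay measuring rescue of mutant channel to the surface after 24 h compound exposure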
RAD52 inh – RAD52 DNA annealing inhibitors, primary screen, biochemical, FRET, single point, set 2. DNA repair protein RAD52 homolog (Homo sapiens), P43351. recombinant RAD52 DNA annealing, FRET fluorescence. inhibition, % at 18.7 µM. 360,000 tested, 0.46% active. AID 651710, 2012;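 active = every replicate showing at least 50% inhibition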
Target sequence (P43351 whole entry, looked up): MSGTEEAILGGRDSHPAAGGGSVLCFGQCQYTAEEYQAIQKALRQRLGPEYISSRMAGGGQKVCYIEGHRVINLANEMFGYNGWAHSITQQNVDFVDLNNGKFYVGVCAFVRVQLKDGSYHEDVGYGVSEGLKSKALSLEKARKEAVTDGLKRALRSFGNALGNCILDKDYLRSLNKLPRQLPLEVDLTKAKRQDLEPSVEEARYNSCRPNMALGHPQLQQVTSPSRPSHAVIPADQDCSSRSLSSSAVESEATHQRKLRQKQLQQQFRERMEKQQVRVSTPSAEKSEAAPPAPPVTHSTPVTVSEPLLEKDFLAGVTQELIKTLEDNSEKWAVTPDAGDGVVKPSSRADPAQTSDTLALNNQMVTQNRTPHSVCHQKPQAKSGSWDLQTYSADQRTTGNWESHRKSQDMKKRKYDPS
GSIS activator – GLuc luminescence reporter in INS-1E cells, primary screen for activators of glucose-dependent secretion of insulin; INS-1E GLuc reporter insulin secretion, 2-3 h; activation, % at 16.6 µM; 370,000 tested, 0.61% active;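 active = lowest replicate activation of at least 40%, so every replicate reaches that level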;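 also: 0% = median of neutral control wells and 100% = median of IBMX positive control wells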
RAD54 branch – inhibitors of human RAD54 branch migration, primary screen, biochemical, fluorescence, single point | inhibition, % at 10.4 µM | AID 602329, 2012 | RAD54 Holliday junction branch migration, FAM/BHQ fluorescence | 360,000 tested, 0.14% active;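 active = mean normalized replicate activity at least 40 and at least half of replicates scoring 40 or more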;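 also: 0% = median of neutral control wells and 100% = median of positive control wells; inhibitors cause a drop in the FAM fluorescence signal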
LGR2 antag – inhibitors of bursicon-induced LGR2 CRE-luciferase signal, primary screen, cell-based, HEK293, CRE-luciferase reporter, bursicon stimulation; Drosophila bursicon receptor LGR2 (rickets); bursicon-stimulated, 4 h; inhibition, % at 9.99 µM; 380,000 tested, 0.35% active; AID 720647, 2013;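 active = drop in luminescence signal, shown as inhibition above about 50% in the replicate tests, limit read from the data, passing the limit was not always enough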;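 also: agonist challenge used bursicon conditioned medium at about half maximal strength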
* = called active by the depositor; · = no result shown; ! = a repeat was not active. Only some compounds are listed: those with a hit (about 1.8% of all), similar ones and a draw of the others.

SMILES | EWS-Fli block | F508del corr | RAD52 inh | GSIS activator | RAD54 branch | LGR2 antag
COc1ccc(NC(=O)COC(=O)c2cccc(S(=O)(=O)N(C)C)c2)cc1 | 7 | 2 | -11 | -1 | 0 | 7
COc1cc(OC)c(C(=O)OCCCOC(=O)c2cc(OC)c(OC)cc2OC)cc1OC | · | 0 | -15 | 17 | 1 | 8
O=S(=O)(N[C@@H]1CC[C@H](CCn2cc(C3(O)CCCC3)nn2)O[C@@H]1CO)c1ccccc1 | 6 | 2 | -1 | 10 | -5 | -4
O=S(=O)(c1ccc(-c2ccccc2)cc1)N1C[C@@H]2N[C@H](C1)[C@@H]2c1ccc(-c2cccnc2)cc1 | 29 | 1 | 73* | 23 | · | 42
CN(Cc1cccc(F)c1)C(=O)C1CC(=O)N(Cc2ccco2)C1 (centres undefined) | -9 | 1 | -10 | 8 | 1 | 9
COc1cc(OC)cc(C(=O)O/N=C(\N)c2ccccn2)c1 | -75 | 2 | -2 | · | -16 | ·
C[C@@H]1CN([C@H](C)CO)C(=O)c2cc(NC(=O)Cc3ccccc3)ccc2O[C@H]1CN(C)S(C)(=O)=O | 3 | 0 | 15 | 2 | 1 | 21
O=C(CNc1ccc(Br)cc1)Nc1ccc(S(=O)(=O)N2CCCCC2)cc1 | 7 | 0 | -14 | 0 | 12 | 13
O=C(c1ccc(-c2nc3ccccc3s2)s1)N1CCOCC1 | 77* | 0 | -14 | -3 | · | 76*
O=C(CCNC(=O)c1ccco1)Nc1nc(-c2ccccc2)cs1 | -18 | 8.8* | -43 | · | 0 | -7
CN1CCCCN2[C@H](CO)[C@H](c3ccc(/C=C/c4ccccc4)cc3)[C@H]2C1 | -43 | 1 | 77* | -4 | 13 | -23
C[C@@H]1CN([C@@H](C)CO)C(=O)c2cccc(NC(=O)Nc3ccc(C(F)(F)F)cc3)c2O[C@@H]1CN(C)CC1CCCCC1 | 61* | 4 | 32 | · | 17 | ·
CN1CCCCN2[C@@H](CO)[C@@H](c3ccc(C#Cc4ccccc4F)cc3)[C@@H]2C1 | 3 | 1 | 71* | -19 | 11 | -14
CCOc1ccc(C2NCCc3cc(OC)c(OC)cc32)cc1OC (centres undefined) | -6 | 1 | -10 | -22 | -1 | 3
COc1cc2c(cc1NC(=O)c1ccc(C)c([N+](=O)[O-])c1)oc1ccccc12 | · | · | · | 53* | 5 | -7
COc1cc(OC)c2c(-c3cccc(-c4ccc(CO)cc4)c3)cc(=O)oc2c1 | · | · | · | · | -1 | ·
CCOC(=O)N1CCN(C(=O)COc2ccccc2OC)CC1 | · | · | · | 62* | -2 | 16
Oc1ccccc1N=N/C(=N/Nc1ccccc1O)c1ccccc1 | 5 | 1 | -18 | · | -3 | ·
N/C(=N\OC(=O)c1cccc(Cl)c1)c1ccccn1 | · | · | · | 37 | · | 73*
COC(=O)/C=C1\OCc2cc(OC)c(OC)cc21 | -19 | -1 | 2 | 55* | · | -22
Cc1ccccc1Nc1nc2ccccc2n1C(C)C | 1 | · | -6 | 9 | · | 1
O=C(Cc1ccccc1)NNc1c2ccccc2nc2ccccc12 | 9 | -2 | -17 | -6 | · | -14
O=C(Cc1ccccc1)N1CC(=O)N2[C@H](C1)[C@@H](c1ccc(C#Cc3ccccc3)cc1)[C@@H]2CO | · | 8.0* | -7 | -6 | · | -1
O=C(c1ccccc1)c1ccc(Cn2cc(CCCO)nn2)cc1 | 14 | 1 | -9 | -40 | -11 | -8
CN(C)CC(=O)N[C@@H]1CC[C@@H](CCNC(=O)Nc2ccc(Cl)cc2)O[C@H]1CO | -31 | 0 | 41 | 1 | -6 | -5
SMILES | EWS-Fli block | F508del corr | RAD52 inh | GSIS activator | RAD54 branch | LGR2 antag
O=C(C[C@@H]1CC[C@H]2[C@@H](COC[C@H](O)CN2S(=O)(=O)c2ccccc2)O1)NCc1ccc(-c2ccccc2)cc1 | 20 | -1 | 80* | -3 | -7 | 17
COc1cccc(/C=C2\SC(=O)N(CCC(=O)NNC(=O)c3ccccc3Cl)C2=O)c1 | · | · | · | 97* | -3 | 6
CCC(=O)N1CCc2cc(OC)c(OC)cc2C1COc1ccccc1OC (centres undefined) | 3 | 2 | -19 | 48* | · | -5
O=C1Nc2ccccc2Nc2ccccc21 | 9 | 1 | 2 | 3 | 1 | 7
CCN(CC)c1ccc2c(cc1=O)[C@@H](NC)CCc1cc(OC)c(OC)c(OC)c1-2 | 60* | 9.5* | 1 | -7 | -2 | -1
COc1ccc(NC(=O)Nc2ccc3c(c2)C(=O)N([C@H](C)CO)C[C@H](C)[C@@H](CN(C)C(=O)NC(C)C)O3)cc1 | -11 | 1 | -9 | 16 | 2 | 5
CCN1CCN(C(=O)C(=O)c2cn(CC(=O)N(CC)CC)c3ccccc23)CC1 | 1 | 1 | -1 | -2 | -7 | -6
CCOC(=O)c1cnc(COc2ccc(OC)cc2)[nH]c1=O | 24 | 53* | -3 | · | · | ·
CC1(C)CC(=O)C(C(C2=C(O)CC(C)(C)CC2=O)c2cccnc2)C(=O)C1 (centres undefined) | · | · | · | · | -2 | ·
O=C(Nc1ccccn1)c1cc2ccccc2o1 | · | · | · | · | 2 | ·
CCCCOC(=O)c1cc(=O)[nH]c2ccccc12 | -6 | -5 | -11 | 58* | · | -8
CN(C)C(=O)c1ccc(-c2ccc(C3[C@@H]4CN(S(=O)(=O)c5ccccc5)C[C@H]3N4)cc2)cc1 (some centres undefined) | 9 | 3 | 18 | -11 | · | 5
Cc1cccc(-c2nc(NCCN(C)C)c3ccccc3n2)c1 | 1 | 2 | 16 | 33 | 38 | 5
C[C@@]12C(C[C@H](O)[C@@]34C[C@@H](CCC13)[C@@H](CO)C4=O)[C@](C)(C(=O)O)CC[C@@H]2O (some centres undefined) | 14 | 0 | -14 | -7 | 13 | -14

High-throughput results from PubChem BioAssay.
